Laboratory results reported in the supplement of paper PMC11417369.
Over roughly 25,000 sequences, “ln(normalized median fluorescence intensity)” has its median near 9.7; the highest 2% begin near 11. The sample holds the highest values, similar sequences and a random draw of the others, so the mix is not that of the screen.

Tested on: PfAP2-HC AP2 domain (GST-tagged)
Assay: gcPBM binding intensity (ln(normalized median fluorescence intensity)); higher = stronger DNA binding
Outline: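 Probes on an Agilent 4 × 180k array were primer-extended, double-stranded and 36 bp long, taken from intergenic genomic regions, with negative controls added. GST-tagged P. falciparum DNA-binding domains from E. coli, about 25 μg on average, were applied to the array for 1 h in 1× PBS containing 1% milk, 0.2 mg/ml BSA, 0.5% salmon testes DNA and 0.03% Triton X-100. Binding intensity, obtained after Alexa488 anti-GST antibody detection and a 488 nm scan, is the highest Masliner-normalised natural-log median intensity across replicate spots of either probe orientation.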

Sequence	gcPBM binding intensity (ln)
CATATAAAAAGACACACACACACATATATATATATA [CACACA_site940]	10.8
TGTACATATATATAATATATATATCATCATATTTTC [CACACA_negctrl_site1750]	9.69
TATAAATATACAAACACACATACAAACATATATATA [CACACA_site1120]	10.2
AAAAAAAAAAAATACACACAAACACAAATTAAATAA [CACACA_site3809]	10.3
TTTTTTTTAATTGTGATACGTATATTATTTAATGAT [CACACA_negctrl_site38]	9.59
ATATATGGGTAGTATACACACTGTATATTTAGGAAT [CACACA_site7357]	9.91
AAAAATAAAATATATACATGCATATACATATTATAT [TGCATGCA_site668]	9.65
ACATATACAAGACACACACACAACGTTTTAATAAAT [CACACA_site7017]	11.2
AAAAAAAAAAAAAAAACACACATATATCTATAATAT [CACACA_site6665]	9.84
TACACCCACCAACACACACACACACTAATAAAAAAA [CACACA_site8060]	11.3
AGCACACCCACAAAAACACACACAAAGGTGTTCTTA [CACACA_site8355]	10.5
ATATAGATCAGACACACACACATGTTTTAAAACTAT [CACACA_site6186]	10.9
ATAATATATGAAAAAACGATTTTTTCATTTTAAATA [XGTACX_negctrl_site146]	9.51
TATATATAAATAAACACACACAAATATAATAAAAAA [CACACA_site3526]	10.9
AAAAAATTATATAAATGTACATTTTGGCTAGACATG [XGTACX_site5977]	9.71
TGCACCCACCAACACACACACAACTAAAAAATAATG [CACACA_site2566]	10.5
AAAAAAAAAAAACACACACACACATACCCATACATA [CACACA_site5575]	11.3
TACATATTTATATACACACACACACGGATATTTATA [CACACA_site7239]	11
ATAGTATACAGACACACACACACACGGATATAAATA [CACACA_site6914]	10.6
CATAGATACATACACGCACACACATATATATATATA [CACACA_site13]	10.3
ATAGTATACAGACACACACACACACCCATATATATA [CACACA_site1736]	11.7

Sequence	gcPBM binding intensity (ln)
TACTAAGAATTAATATAACAAAATAAAAAAAAAAAA [XGTACX_negctrl_site346]	9.44
AACATACAGAAACACACACACACACCCACACCCACA [CACACA_site493]	11.5
TATAATTATATAAATTGTACATAAAAAGTTTTTACT [XGTACX_site3621]	9.45
AAAAAAAAAAAAAAAACACACATATAGATTTATATA [CACACA_site7196]	9.88
TAAGACTATTAAAAAATTGAGTACATGAACTGTTCA [GTGCAC_negctrl_site670]	9.41
TATATAAAGAAACACACACACACCTTATAATTATTA [CACACA_site4062]	11.2
AATTTCTACTATTGTATGCACTTTCATACATACATA [GTGCAC_site9924]	9.92
TTGGGGTATCTTCCTATGCACACTTGTTATGTACTA [CACACA_site831]	9.85
TTTTTTTCTTTATTAGCACACATAATATTATATATG [CACACA_site8841]	9.79
AAAAAAAATACATACACACACACACGCACATATATA [CACACA_site7645]	11.7
ATAAAAAAAGGACACACACACATATATATATATATA [CACACA_site5662]	10.8
AAAAAAAAAAGACACACACACATATAAATATAAATA [CACACA_site6899]	11.5
ATAAAATGAAATATATGTACGCATCACTTGTTGAAC [XGTACX_site4530]	9.72
GAATTTCAACAAAGTAGTACATTTTATAGTAATTGG [XGTACX_site2319]	9.48
GAAATAGAGAGACACACACACATATATTTATGTATT [CACACA_site7794]	10.4
TGGCAAAATAGGCACACACACATATACATATATATT [CACACA_site1059]	10.3
AAAAAAATTTCACATTGTACTTTAATAATATACTAC [XGTACX_site7264]	9.64
TCATTCATAAAAATAACACACAAAAAAAAAAAAAAA [CACACA_site1800]	9.62
GAAATAAGTTAAAATAGTACGTAGTGTTCCTTAAGT [XGTACX_site6557]	9.81
TATATTATATTATACATACACACCCATATAATATGT [CACACA_site869]	10.1
TAAAAAAAAAAAAAAACACACATATAAATATTTATA [CACACA_site6702]	9.61

Sequence	gcPBM binding intensity (ln)
CAAAATATATATACCACACACACATACCTCTATTTG [CACACA_site1853]	10.4
ATATTTACCATTGTATGTACATATATAAAATATATC [XGTACX_site3237]	9.69
TTGGCATACAGACACACACACACACCCCCACATATA [CACACA_site590]	10.9
AAAAAAATAAATAAGACACACACAAAAAAAAAAAAA [CACACA_site8404]	11
TATTCCCCCAAACACACACACACACCCACATACCAC [CACACA_site2304]	10.7
CACACCCACCAACACACACACAAAAAAAAAAAGAAA [CACACA_site500]	10.4
ATGCATATATTTATGTGTACATATATTTGTAGGGGG [XGTACX_site6063]	11.2
TATATATATATAATTACACACAATGTTCTATATATA [CACACA_site3235]	9.8
ATTTATATGTGGAGCAGTACGCACTCTCACAATTAA [XGTACX_site7252]	9.44
ATCAAGCACCAACACACACACACACCCCCACCCACA [CACACA_site370]	11.3
AATTTGTTGAAACACACACACACATACATATATATA [CACACA_site2287]	11.3
CTGCGTTTAATATGCGTGCACCTTGGTTTTATATCT [GTGCAC_site9525]	9.83
GATATGGAATATATGTGTACATATATATATATTATA [XGTACX_site1724]	9.77
TAGAATAATCCTTACACACACACACCCACGAATAAA [CACACA_site483]	10.5
TATTATATCTTATATGTATATTCCCACAAATTATAT [GTGCAC_negctrl_site362]	9.59
ATATATATATATGTCTGTACATAAAAAATAATAAAT [XGTACX_site3122]	9.68
TAACTTTTTTTTTTTTTTTTTTAACTTTTATGTAAT [GTGCAC_negctrl_site156]	9.45
CACAAACACCCAAACACACACACACCGACATACATA [CACACA_site4410]	11.1
TAATAATCCACAAGCACACACACACCCATATATATA [CACACA_site1267]	10.8
TATTTCATCTTTTAAGAAGGTACCCATATGTCATAT [GTGCAC_negctrl_site403]	9.57
